Assay results: PubChem BioAssay AID2283166 (EPA ToxCast)
Records with an inconclusive call do not appear. The source made the active and inactive calls. The calls were made as follows: active = hit-call score of the fitted dose curve at least 0.9, where 1 is the maximum; inconclusive = response in the unintended direction; inactive = score below 0.9.

molecular target: human Interleukin-1 Receptor-Associated Kinase 4 (IRAK4), IRAK4 (gene 51135) (UniProt Q9NWZ3); assay: NVS_ENZ_hIRAK4: NovaScreen (NVS) Enzymatic Assay for human Interleukin-1 Receptor-Associated Kinase 4 (IRAK4)
Sequence (Q9NWZ3 whole entry, looked up): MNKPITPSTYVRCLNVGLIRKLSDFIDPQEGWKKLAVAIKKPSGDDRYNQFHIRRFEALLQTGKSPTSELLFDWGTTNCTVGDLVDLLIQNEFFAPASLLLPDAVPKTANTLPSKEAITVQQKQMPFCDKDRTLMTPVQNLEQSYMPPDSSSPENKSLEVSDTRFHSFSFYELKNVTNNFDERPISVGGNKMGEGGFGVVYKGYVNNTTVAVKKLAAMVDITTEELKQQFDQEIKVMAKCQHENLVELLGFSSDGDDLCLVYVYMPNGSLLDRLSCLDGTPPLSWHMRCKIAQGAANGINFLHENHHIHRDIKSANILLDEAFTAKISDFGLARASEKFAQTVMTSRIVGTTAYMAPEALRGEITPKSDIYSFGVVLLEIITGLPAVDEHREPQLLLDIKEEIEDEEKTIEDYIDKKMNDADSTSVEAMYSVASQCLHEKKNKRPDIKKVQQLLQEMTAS
Procedure: NVS_ENZ_hIRAK4 is a biochemical, single-readout assay that uses extracted gene-proteins in a cell-free assay. Measurements were taken 1 hour after chemical dosing in a 384-well plate.NVS_ENZ_hIRAK4 is one of one assay component(s) measured or calculated from the NVS_ENZ_hIRAK4 assay. It is designed to make measurements of enzyme activity, a form of enzyme reporter, as detected with fluorescence intensity signals by Fluorescence and electrophoretic mobility shift technology.Data from the assay component NVS_ENZ_hIRAK4 was analyzed into 1 assay endpoint. This assay endpoint, NVS_ENZ_hIRAK4, was analyzed in the positive analysis fitting direction relative to DMSO as the negative control and baseline of activity. Using a type of enzyme reporter, loss-of-signal activity can be used to understand changes in the enzymatic activity as they relate to the gene IRAK4. Furthermore, this assay endpoint can be referred to as a primary readout, because this assay has produced […] where this one serves a enzymatic activity function. To generalize the intended target to other relatable targets, this assay endpoint is annotated to the kinase intended target family, where the subfamily is […].
Binding assays used specific radioligands (tritiated, iodinated) with non-radioactive competitive displacement ligands in agonist or antagonist protocols (as indicated) and various reference compounds and inhibitors to titrate specific binding to receptors and transporters. Most enzyme assays (CYPs, kinases, phosphatases, proteases, HDACs) used recombinant protein and specific substrates (fluorescence mostly, some colorimetric and radioactive) and inhibitors, followed by a biochemical separation of substrate and product. All assays for the biochemical HTS were initially run in duplicate at a single concentration (10 uM for CYP450 assays and 25 uM for all others). Assay-chemical combinations meeting a pre-defined threshold (e.g., 30% inhibition and other criteria defined below) were then run in singleton concentration-response format with maximum concentration of 20 uM for CYPs and 50 uM for all others. Each assay was run with positive and negative controls, and concurrent controls on every plate. The follow-up (secondary) screen tested active chemical-pairs in concentration series, as well as a few additional assays not tested in the primary screen, some selected negative inactives, and several cases re-run in the concentration series for confirmatory purposes.

| SMILES | outcome |
| --- | --- |
| CNC(=S)S | inactive |
| Cc1ccc(N=CN(C)C=Nc2ccc(C)cc2C)c(C)c1 | inactive |
| CCOC(=O)C(Cl)Cc1cc(-n2nc(C)n(C(F)F)c2=O)c(F)cc1Cl (stereo not given) | inactive |
| CCCCNC(=O)OCC#CI | inactive |
| COP(=S)(OC)Oc1ccc([N+](=O)[O-])cc1 | inactive |
